According to PubChem BioAssay (NCI):
“And” between values parts separate entries of the source, which are not always exact repeats. Equal entries are not always repeated. About 83,000 compounds went through this panel and 20% of them were active in at least one assay; those are over-represented in the sample as a whole.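 Cells were grown in 96-well plates and exposed to the test compound at a single concentration for 48 hours; results are reported as percent growth, with values below 10 considered active.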 The source made the active and inactive calls.

Legend:
Test in all cases: NCI-60 one-dose screen, 48 h (100 = growth as untreated, 0 = no growth, -100 = all killed)
Details in all cases: 10 µM
MALME-3M melanoma = test system: MALME-3M melanoma
MDA-MB-231 breast = test system: MDA-MB-231 breast
RXF 393 renal = test system: RXF 393 renal
M14 melanoma = test system: M14 melanoma
SK-MEL-5 melanoma = test system: SK-MEL-5 melanoma
LOX IMVI melanoma = test system: LOX IMVI melanoma
SK-MEL-28 melanoma = test system: SK-MEL-28 melanoma
SN12C renal = test system: SN12C renal
MOLT-4 leukemia = test system: MOLT-4 leukemia
OVCAR-5 ovarian = test system: OVCAR-5 ovarian
OVCAR-4 ovarian = test system: OVCAR-4 ovarian
SK-OV-3 ovarian = test system: SK-OV-3 ovarian
IGROV1 ovarian = test system: IGROV1 ovarian
HS 578T breast = test system: HS 578T breast
NCI/ADR-RES ovarian = test system: NCI/ADR-RES ovarian
T-47D breast = test system: T-47D breast
SW-620 colon = test system: SW-620 colon
MCF7 breast = test system: MCF7 breast
HCT-116 colon = test system: HCT-116 colon
KM12 colon = test system: KM12 colon

Measured: growth

CC(C)=CCc1c2c(c(O)c3c1O[C@]14C(=C[C@@H]5C[C@H]1C(C)(C)O[C@@]4(C/C=C(/C)C(=O)O)C5=O)C3=O)C=CC(C)(C)O2
active: MALME-3M melanoma -70.4% | MDA-MB-231 breast -56.1% | RXF 393 renal -85.5% | M14 melanoma -50.1% | SK-MEL-5 melanoma -98.9% | LOX IMVI melanoma -95.6% | SK-MEL-28 melanoma -88.2% | SN12C renal -26.9% | MOLT-4 leukemia -15.6% | OVCAR-5 ovarian -80.5% | OVCAR-4 ovarian -63.6% | SK-OV-3 ovarian -38.9% | IGROV1 ovarian -55.2% | HS 578T breast -11.1% | NCI/ADR-RES ovarian 4.39% | T-47D breast -40.7% | SW-620 colon -75.1% | MCF7 breast -61% | HCT-116 colon -71.5% | KM12 colon -73.4%

CC(C)(O)/C=C/C(=O)[C@](C)(O)[C@H]1[C@H](O)C[C@@]2(C)[C@H]3CC=C4[C@@H](C[C@H](O)C(=O)C4(C)C)[C@]3(C)C(=O)C[C@]12C
active: MALME-3M melanoma -28.3% | RXF 393 renal -35.3% | SK-MEL-5 melanoma 1.6% | LOX IMVI melanoma -13.8% | SK-MEL-28 melanoma -7.52% | SN12C renal 9.22% | SK-OV-3 ovarian -8.31% | IGROV1 ovarian -24.4% | HS 578T breast 3.77%
inactive: MDA-MB-231 breast 10.4% | M14 melanoma 17.1% | MOLT-4 leukemia 24.8% | OVCAR-5 ovarian 35.1% | OVCAR-4 ovarian 18.3% | NCI/ADR-RES ovarian 24.7% | T-47D breast 27.2% | SW-620 colon 22.9% | MCF7 breast 13% | HCT-116 colon 13.9% | KM12 colon 42.2%

CC1=C[C@H]2O[C@@H]3C[C@@H](O)[C@](C)([C@@]2(C)CC1)[C@@]31CO1
inactive: MALME-3M melanoma 21% | MDA-MB-231 breast 42.4% | RXF 393 renal 15.3% | SK-MEL-5 melanoma 12.1% | LOX IMVI melanoma 13.6% | SK-MEL-28 melanoma 27.1% | SN12C renal 25.4% | OVCAR-5 ovarian 78.9% | OVCAR-4 ovarian 32% | SK-OV-3 ovarian 22.9% | IGROV1 ovarian 28.3% | HS 578T breast 37.8% | NCI/ADR-RES ovarian 36.1% | T-47D breast 29.6% | SW-620 colon 24% | MCF7 breast 17.6% | KM12 colon 26.1%
active: M14 melanoma 6.68% | MOLT-4 leukemia 9.97% | HCT-116 colon 7.52%

N#Cc1c(-n2c(Br)c(Br)c3cc(Br)ccc32)[nH]c2c(Br)cc(Br)cc12
inactive: OVCAR-5 ovarian 33% | OVCAR-4 ovarian 20.4% | IGROV1 ovarian 25.4%
active: MALME-3M melanoma -17.4% | MDA-MB-231 breast -2.11% | RXF 393 renal -31.7% | M14 melanoma -32.4% | SK-MEL-5 melanoma -76.8% | LOX IMVI melanoma -25.2% | SK-MEL-28 melanoma 5.46% | SN12C renal 0.622% | MOLT-4 leukemia 2.02% | SK-OV-3 ovarian -44.3% | HS 578T breast -6.84% | NCI/ADR-RES ovarian -2.1% | T-47D breast -13% | SW-620 colon 4.15% | MCF7 breast -13.6% | HCT-116 colon -66.1% | KM12 colon -19.4%

CC1=C2C(=C[C@@](C)(COC(=O)c3ccc(S(=O)(=O)F)cc3)[C@@H]2O)C(=O)[C@](C)(O)C12CC2
active: MALME-3M melanoma -56.1% | MDA-MB-231 breast -16.3% | RXF 393 renal -88.8% | M14 melanoma -85% | SK-MEL-5 melanoma -82.5% | LOX IMVI melanoma -40.2% | SK-MEL-28 melanoma -66.3% | SN12C renal -2.35% | OVCAR-5 ovarian -12.4% | OVCAR-4 ovarian -33.5% | SK-OV-3 ovarian -24.7% | IGROV1 ovarian -13.9% | HS 578T breast -16% | NCI/ADR-RES ovarian -3.75% | T-47D breast 0.908% | SW-620 colon -20.5% | MCF7 breast 1.68% | HCT-116 colon -4.41% | KM12 colon 7.74%
inactive: MOLT-4 leukemia 10.2%

CCCCCCCCCC(=O)N[C@@](C)(CC)C(=O)N1CCC[C@H]1C(=O)N[C@@H](CC(C)C)C(=O)N[C@@](C)(CC)C(=O)N[C@@H](CCC(N)=O)C(=O)N[C@H](CCC(N)=O)C(=O)NC(C)(C)C(=O)NC(C)(C)C(=O)N[C@@H](CCC(N)=O)C(=O)N[C@H](CC(C)C)C(=O)N[C@H](CO)CC(C)C
active: MALME-3M melanoma -89.7% and -98.6% | MDA-MB-231 breast -92.2% and -98.5% | RXF 393 renal -89.1% and -89.3% | M14 melanoma -80.7% and -65.5% | SK-MEL-5 melanoma -94.2% and -97.9% | LOX IMVI melanoma -87.8% and -92.7% | SK-MEL-28 melanoma -97.1% and -100% | SN12C renal -86.9% and -98.8% | MOLT-4 leukemia -50.5% and -25.3% | OVCAR-5 ovarian -98.7% and -100% | OVCAR-4 ovarian -38.1% and -35.2% | SK-OV-3 ovarian -77.5% and -56.9% | IGROV1 ovarian -84.9% and -85.5% | HS 578T breast -70.1% and -58.6% | NCI/ADR-RES ovarian -82.9% and -77% | T-47D breast -6.91% and -59.3% | SW-620 colon -79.7% and -77.5% | MCF7 breast -76.7% and -77.6% | HCT-116 colon -66.1% and -29% | KM12 colon -90.6% and -93.5%

COc1cccc2c1cc([N+](=O)[O-])c1c(C(=O)O)cc3c(c12)OCO3
inactive: MALME-3M melanoma 95.9% | MDA-MB-231 breast 106% | RXF 393 renal 104% | M14 melanoma 103% | SK-MEL-5 melanoma 102% | LOX IMVI melanoma 100% | SK-MEL-28 melanoma 112% | SN12C renal 113% | MOLT-4 leukemia 99.6% | OVCAR-5 ovarian 106% | OVCAR-4 ovarian 108% | SK-OV-3 ovarian 113% | IGROV1 ovarian 106% | HS 578T breast 105% | NCI/ADR-RES ovarian 107% | T-47D breast 95.8% | SW-620 colon 101% | MCF7 breast 94.9% | HCT-116 colon 101% | KM12 colon 104%

CC1=C2C(=O)[C@](C)(CO)C=C2C(=O)[C@](C)(O)C12CC2
inactive: MDA-MB-231 breast 24.6% | M14 melanoma 22.3% | SK-MEL-5 melanoma 24.2% | SK-MEL-28 melanoma 17.9% | SN12C renal 40.2% | MOLT-4 leukemia 27.3% | OVCAR-5 ovarian 10.2% | OVCAR-4 ovarian 44.4% | SK-OV-3 ovarian 24.2% | IGROV1 ovarian 18.9% | HS 578T breast 80.4% | KM12 colon 31.9%
active: MALME-3M melanoma -24.5% | RXF 393 renal -82.9% | LOX IMVI melanoma -25.9% | NCI/ADR-RES ovarian 5.56% | T-47D breast 6.69% | SW-620 colon 9.68% | MCF7 breast 1.34% | HCT-116 colon 5.03%

CC1=C[C@H]2O[C@@H]3C[C@H]4OC(=O)/C=C\C=C\[C@H]([C@@H](C)O)OCC/C(C)=C/C(=O)OC[C@@]2(CC1)[C@]4(C)[C@]31CO1
active: MALME-3M melanoma -65.9% | MDA-MB-231 breast -29.6% | RXF 393 renal -70.5% | M14 melanoma -73.7% | SK-MEL-5 melanoma -89.2% | LOX IMVI melanoma -81.1% | SK-MEL-28 melanoma -38.6% | SN12C renal -16.1% | MOLT-4 leukemia -18.5% | OVCAR-5 ovarian -14.8% | OVCAR-4 ovarian -22.1% | SK-OV-3 ovarian -23.5% | IGROV1 ovarian -10.7% | HS 578T breast -9.53% | NCI/ADR-RES ovarian -20% | T-47D breast -20% | SW-620 colon 0.094% | MCF7 breast -10.6% | HCT-116 colon -28.7% | KM12 colon 3.74%

CN1C(=O)[C@]23SSC1(C)C(=O)N2[C@H]1Nc2ccccc2C1([C@@]12c4ccccc4N[C@@H]1N1C(=O)C4(C)SS[C@]1(C(=O)N4C)[C@H]2O)[C@@H]3O (stereo not given in full)
active: MALME-3M melanoma -81.5% | MDA-MB-231 breast -52.1% | RXF 393 renal -93.3% | M14 melanoma -90% | SK-MEL-5 melanoma -99% | LOX IMVI melanoma -89.9% | SK-MEL-28 melanoma -96.5% | SN12C renal -96.1% | MOLT-4 leukemia -20.6% | OVCAR-5 ovarian -66.2% | OVCAR-4 ovarian -98.7% | SK-OV-3 ovarian -98.8% | IGROV1 ovarian -71.7% | HS 578T breast -49.4% | NCI/ADR-RES ovarian -19.4% | T-47D breast -81.3% | SW-620 colon -88.2% | MCF7 breast -77.4% | HCT-116 colon -99.5% | KM12 colon -94.4%

CCC(C)[C@H]1C(=O)O[C@H](C(C)C)C(=O)N(C)[C@@H](C(C)C)C(=O)O[C@H](C(C)C)C(=O)N(C)[C@@H](C(C)C)C(=O)O[C@H](C(C)C)C(=O)N1C (stereo not given in full)
active: MDA-MB-231 breast 7.98% | SK-MEL-5 melanoma -33.5% | LOX IMVI melanoma 9.79% | SN12C renal 7.58% | MOLT-4 leukemia -13% | SK-OV-3 ovarian -9.75% | NCI/ADR-RES ovarian 5.25% | T-47D breast 3.16%
inactive: MALME-3M melanoma 14.7% | RXF 393 renal 22% | M14 melanoma 21.2% | SK-MEL-28 melanoma 34.4% | OVCAR-5 ovarian 20.7% | OVCAR-4 ovarian 20.3% | IGROV1 ovarian 34.4% | HS 578T breast 30.4% | SW-620 colon 17.4% | MCF7 breast 12.5% | HCT-116 colon 12.2% | KM12 colon 16.4%

C[C@@H]1C[C@H]2C(=O)O[C@@H](C)C(NC(=O)[C@H](Cc3cc(F)cc(F)c3)NC(=O)Nc3ccc(OS(=O)(=O)F)cc3)C(=O)N3CCC[C@H]3C(=O)N3CCO[C@H](C)[C@H]3C(=O)N[C@@H](CO)C(=O)N2C1 (stereo not given in full)
active: RXF 393 renal -5.55% | SK-MEL-5 melanoma -6.32% | LOX IMVI melanoma 7.58% | HCT-116 colon 9.86%
inactive: MALME-3M melanoma 39% | MDA-MB-231 breast 32% | M14 melanoma 23.6% | SK-MEL-28 melanoma 40.5% | SN12C renal 21.1% | MOLT-4 leukemia 43.8% | OVCAR-5 ovarian 33.4% | OVCAR-4 ovarian 26.2% | SK-OV-3 ovarian 18.7% | IGROV1 ovarian 47.4% | HS 578T breast 40.2% | NCI/ADR-RES ovarian 99.2% | T-47D breast 33% | SW-620 colon 39% | MCF7 breast 16.8% | KM12 colon 37.8%

C/C=C\C(=O)O[C@@H]1CC2O[C@@H]3C=C(C)C(=O)C[C@]3(C)[C@]1(C)[C@]21CO1
active: MALME-3M melanoma -22.9% | MDA-MB-231 breast -21.1% | RXF 393 renal -31.6% | M14 melanoma -78.6% | SK-MEL-5 melanoma -57% | LOX IMVI melanoma -56.3% | SK-MEL-28 melanoma -20.9% | SN12C renal -6.14% | MOLT-4 leukemia -26.4% | OVCAR-5 ovarian -3.51% | OVCAR-4 ovarian -12.2% | SK-OV-3 ovarian -15.1% | IGROV1 ovarian 1.08% | HS 578T breast -2.98% | NCI/ADR-RES ovarian -3.97% | T-47D breast -24% | SW-620 colon 0.59% | MCF7 breast 0.933% | HCT-116 colon -29.4% | KM12 colon 3.28%
